# Screen size: about 85,000 compounds; about 440 (0.52%) showed an effect of 50% or more. The sample holds strong results, similar compounds and a random draw of the others, so the mix is not that of the screen.
# Test: In vitro enzyme assay to detect hydrolysis of chlorophenol red-beta-D-[…] directly proportional to the number of Toxoplasma stably expressing beta-galactosidase
# Type: functional, organism-based, Toxoplasma gondii
# Set-up: scale not given: in the data most compounds retested in dose-response had high values
structure (smiles),measurement,setting,value
O=C(NCc1ccc2c(c1)OCO2)N1CCCCC1,Percent Effect,50 µM,-4.35%
COCCCNc1ccc(Br)cn1,Percent Effect,50 µM,6.813%
CCC1(CN)OCCc2ccccc21 (configuration not stated),Percent Effect,50 µM,4.501%
Cc1ncc(CN(C)CCO)c2cc(C(=O)c3ccc(Br)cc3)oc12.Cl,Percent Effect,10 µM,15.47%
Cc1[nH]c2ccccc2c1-c1ccnc(N[C@@H](CO)C(C)C)n1,Percent Effect,10 µM,48.14%
COc1c(CNC2CCOc3c(Cl)cccc32)c(C)nn1C.Cl (configuration not stated),Percent Effect,10 µM,-5.172%
CC(C)c1nsc(NCC2=COCCO2)n1,Percent Effect,50 µM,-1.035%
COCCCOC1CN(C(=O)c2cc(F)ccc2C)C1,Percent Effect,50 µM,0.2477%
O=C1NCCN(C(=O)c2ccc(Br)o2)C1c1cccs1 (configuration not stated),Percent Effect,50 µM,99.65%
Cc1csc(CCNC(=O)CSCC#N)n1,Percent Effect,50 µM,-3.488%
c1ccc(-c2cc[nH]n2)nc1,Percent Effect,50 µM,-7.989%
CC(C)OCc1nc(C(C)N)no1 (configuration not stated),Percent Effect,50 µM,-1.581%
CC(NS(C)(=O)=O)C(=O)NCCCc1ccncc1 (configuration not stated),Percent Effect,50 µM,0.4518%
OCCN1CCN(c2ccc3nnnn3n2)CC1,Percent Effect,50 µM,0.916%
CC[C@H](C)[C@H](N)C(=O)NCCc1noc(CO)n1,Percent Effect,50 µM,11.28%
CCNC(C)(C)C(=O)N(C)Cc1ccc(OC)c(F)c1,Percent Effect,50 µM,94.51%
CCCC(=O)N(C)C1CCN(C)CC1,Percent Effect,50 µM,4.372%
Cc1nc(C2CCNCC2)cc(N(C)Cc2cc3cc(F)ccc3[nH]2)n1,Percent Effect,10 µM,63.01%
CCOC(=O)NC1CCC(NC(=O)C2CCC2)CC1 (configuration not stated),Percent Effect,50 µM,0.5853%
CC(C)CCC(=O)N1CCC(C)(CO)C1 (configuration not stated),Percent Effect,50 µM,58.28%
Cc1nn(CCO)c(NC(C)c2nccs2)c1C (configuration not stated),Percent Effect,50 µM,-2.968%
COCC(O)CN(C)CCn1cc(Br)cn1 (configuration not stated),Percent Effect,50 µM,16.66%
CCOCC(O)CN(C)Cc1cccc(C(N)=O)c1 (configuration not stated),Percent Effect,50 µM,-13.39%
Cc1cccc(NC(=O)C2CCCNC2)n1 (configuration not stated),Percent Effect,50 µM,-13.07%
CC1(C)CC(=O)CN1C(=O)c1cc(Cl)c2c(c1)OCO2,Percent Effect,50 µM,7.211%
CC(=O)Nc1cc(S(=O)(=O)NCCN(C)C)ccc1C,Percent Effect,50 µM,12.19%
OC1(CNCCOCc2ccc(Cl)cc2)CCCNC1 (configuration not stated),Percent Effect,50 µM,57.1%
C[S+]([O-])c1nncn1Cc1cccc2cccnc12 (configuration not stated),Percent Effect,50 µM,-6.749%
CCn1nc(C)c2ncnc(N3CCCC(C)C3)c21 (configuration not stated),Percent Effect,10 µM,16.85%
CN1CCCN(CC(=O)NCCCc2ncc[nH]2)CC1,Percent Effect,50 µM,-15.47%
O=C1CCCN1CCCNCc1cccs1,Percent Effect,50 µM,4.585%
O=C(CC1C=CCC1)NCc1ccccn1 (configuration not stated),Percent Effect,50 µM,-4.879%
COc1ccccc1-c1ccccc1CC1(C(=O)O)CCNCC1,Percent Effect,10 µM,8.204%
CC(C)COCCN1CCN(Cc2ccon2)CC1,Percent Effect,50 µM,0.7264%
CC(=O)Nc1ncc(Br)s1,Percent Effect,50 µM,8.521%
CC(C)C(=O)Nc1cc(C(C)(C)C)nn1-c1ccccn1,Percent Effect,10 µM,-3.105%
Cc1nnc2n1N=C(c1ccccc1)CS2,Percent Effect,50 µM,84.29%
Cc1nc(C)c(C(=O)NCc2ncoc2C)s1,Percent Effect,50 µM,-1.836%
COCc1cccc(C(=O)Nc2ccncc2)c1,Percent Effect,50 µM,-8.978%
NC(=O)C(Cc1ccccc1)NS(=O)(=O)Cc1ccccc1F (configuration not stated),Percent Effect,10 µM,-5.639%
CS(=O)(=O)Nc1ccccc1CNC(=O)c1ccoc1,Percent Effect,50 µM,97.49%
Cc1nnc(SCC(=O)C(C)(C)C)[nH]1,Percent Effect,50 µM,12.7%
Cc1ccc(-c2cccc(N3CCC(NC4CCOCC4)CC3)c2)cc1,Percent Effect,10 µM,36.9%
Fc1ccc(NCC2CCC3(CC2)OCCO3)nc1,Percent Effect,50 µM,8.487%
O=C(CCC1CCCCC1)N1CC[S+]([O-])CC1,Percent Effect,50 µM,-3.074%
CCS(=O)(=O)Cc1nnnn1-c1ccccc1,Percent Effect,10 µM,-0.7088%
Cn1cnc2c1CCN(Cc1cccc(C(N)=O)c1)C2,Percent Effect,10 µM,1.729%
COCCCNc1cc(C)nn2cnnc12,Percent Effect,10 µM,36.97%
COc1cc(Br)cnc1C#N,Percent Effect,50 µM,-14.47%
CNC(=O)[C@@H]1CCCN1,Percent Effect,50 µM,-5.087%
O=C(CSc1nnc(-c2ccccc2F)o1)NC1CC1,Percent Effect,50 µM,-13.11%
CCn1nc(C)c2nc(C(C)C)nc(NCCCn3cccn3)c21,Percent Effect,10 µM,57.58%
O=C(c1cc(C2CC2)n[nH]1)N1CCC2(CCCO2)CC1,Percent Effect,50 µM,64.63%
Cc1c(S(=O)(=O)Nc2cccc(F)c2)cnn1C,Percent Effect,50 µM,-8.725%
CCNC(=O)C1CCN(C(=O)Cc2cccc(O)c2)C1 (configuration not stated),Percent Effect,50 µM,-5.389%
Cn1cc(N)c(C(F)(F)F)n1,Percent Effect,50 µM,-8.221%
CC(C)C(CC(=O)NCC(N)=O)c1ccccc1 (configuration not stated),Percent Effect,50 µM,0.4392%
O=C(CCNC(=O)c1ccoc1)NCc1ccccc1F,Percent Effect,10 µM,-6.438%
Cc1noc(C)c1CNC(=O)c1csc(S(N)(=O)=O)c1,Percent Effect,50 µM,-3.715%
Cc1cccc(CN(CCO)Cc2nccn2C)n1,Percent Effect,50 µM,18.88%
CN(C)C(=O)C1OCCc2ccccc21 (configuration not stated),Percent Effect,50 µM,-9.561%
C[C@@H]1CN(C(=O)c2csc(CN(C)C)n2)C[C@]1(C)O,Percent Effect,50 µM,11.61%

# — ChEMBL document CHEMBL3988442, “University of Dundee, Small-Polar-MMV Screening Library” (2021)
